AmpC inh detg = qHTS Inhibitors of AmpC Beta-Lactamase (assay with detergent). P00811. AmpC hydrolysis of nitrocefin, absorbance 480 nm, 0.01% Triton. Potency, µM (titrated, usually from 114 µM), for the others: top-dose activity change, negative = inhibition, actives largely listed as inhibitors. 370,000 compounds, 0.041% hits;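 further: 0% = no-compound wells and -100% = no-enzyme wells; nearly all actives have a fitted effect of over 25% in size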
Target sequence (P00811 whole entry, looked up): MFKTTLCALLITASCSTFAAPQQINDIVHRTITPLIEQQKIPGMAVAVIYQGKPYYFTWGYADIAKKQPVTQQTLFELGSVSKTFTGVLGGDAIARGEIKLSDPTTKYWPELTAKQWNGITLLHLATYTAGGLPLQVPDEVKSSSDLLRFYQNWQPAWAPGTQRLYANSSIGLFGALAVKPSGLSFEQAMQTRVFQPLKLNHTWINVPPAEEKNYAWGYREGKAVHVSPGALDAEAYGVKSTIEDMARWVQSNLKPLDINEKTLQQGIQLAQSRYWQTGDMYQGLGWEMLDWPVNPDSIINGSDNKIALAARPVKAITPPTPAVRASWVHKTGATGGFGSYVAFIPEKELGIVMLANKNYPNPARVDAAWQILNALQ
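AmpC (5.3 nM in the dispensed reagent) in 20 mM phosphate pH 7.0 with 0.01% (detergent screen) or 0.0001% Triton X-100 was preincubated with compounds for 15 min at room temperature. Nitrocefin was then added from an 800 uM solution, and hydrolysis was followed at 480 nm.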
SARS PLpro yeast = qHTS of Yeast-based Assay for SARS-CoV PLP; AID 485353, 2010; Potency, µM (top dose mostly 32.9 µM), inactives show at the highest dose activity, positive = growth rescue, most hits filed as activators; S. cerevisiae expressing SARS-CoV PLpro, growth rescue; 330,000 compounds, 0.19% hits; calls by dose curve; further: 0% is about no effect; nearly all actives have a fitted effect of over 55% in size
Sm TGR block = qHTS Assay for the Inhibitors of Schistosoma Mansoni Peroxiredoxins. Schistosoma mansoni thioredoxin glutathione reductase (TGR), Q962Y6. purified TGR, DTNB reduction, TNB absorbance 405 nm. Potency, µM (titrated, usually from 114 µM), for inactives: at the highest dose activity change, negative = inhibition, usual class: inhibitors. 360,000 compounds, 3% hits; further: on the % scale 0 is the no-effect control and ±100 the full control effect; nearly all actives have a fitted effect of over 60% in size
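First, TGR (20 nM dispensed) and NADPH were mixed with compound. Second, a 15 min room-temperature incubation followed. Third, further NADPH and then DTNB were added to start the reaction. Finally, TNB absorbance was monitored kinetically.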
Pf growth 96h = Primary qHTS for delayed death inhibitors of the malarial parasite plastid, 96 hour incubation. Potency, µM (doses to about 28.7 µM), for inactives: at the top dose activity change, negative = inhibition, hits mostly inhibitors. P. falciparum luciferase reporter growth, 96 h. AID 504834, 2011. 320,000 compounds, 6.9% hits; further: on the % scale 0 is the no-effect control and ±100 the full control effect
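Luminescence readout: decreased luciferase signal marks inhibited growth of reporter-expressing P. falciparum in infected red cells (2% hematocrit, 0.05% parasitemia final), exposed to compound two generations (96 h, 37 C, 5% CO2).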
AmpC inh no detg = qHTS Inhibitors of AmpC Beta-Lactamase (assay without detergent). P00811. AmpC nitrocefin hydrolysis, absorbance 480 nm, 0.0001% Triton. Potency, µM (titrated, usually from 57.1 µM), for the others: at the highest dose activity change, negative = inhibition, actives largely listed as inhibitors. 330,000 compounds, 0.52% hits. AID 485341, 2010;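 further: plate controls were no compound for no effect and no enzyme for full effect; nearly all actives have a fitted effect of over 20% in size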
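AmpC (5.3 nM in the dispensed reagent) in 20 mM phosphate pH 7.0 with 0.01% (detergent screen) or 0.0001% Triton X-100 was preincubated with compounds for 15 min at room temperature. Nitrocefin was then added from an 800 uM solution, and hydrolysis was followed at 480 nm.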
Pf growth 48h = Primary qHTS for delayed death inhibitors of the malarial parasite plastid, 48 hour incubation; P. falciparum luciferase growth in erythrocytes, 48 h; Potency, µM (series often up to 28.7 µM), inactives show at the highest dose activity change, negative = inhibition, most hits filed as inhibitors; 310,000 compounds, 5.9% hits; AID 504832, 2011; further: on the % scale 0 is the no-effect control and ±100 the full control effect
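First compound was added to culture medium, then infected red cells at 0.1% parasitemia and 2% hematocrit (final). After incubation at 37 C under 5% CO2, luciferase detection reagent was dispensed and light output recorded.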
Starred values were filed as active, the others as inactive. This is a sample that favours compounds with a hit; in the whole collection about 12% have one here. Unless noted, the call rests on the fitted dose curve; in most records, active means well fitted curve in the direction sought with a large enough effect; inconclusive means small, poorly fitted or top-dose-only effect, or another doubt; inactive means no such curve, though single readings can be large; an effect the other way counts as inactive or inconclusive. Potency means the concentration at half of the fitted maximal effect.

Screening COc1cccc(C(=O)Nc2cccc(OCc3cc(=O)n4cc(C)ccc4n3)c2)c1 returned AmpC inh detg -2% and Sm TGR block -4%.
Screening O=C(c1ccco1)N1N=C(c2ccncc2)CC1(O)C(F)(F)F (centres undefined) returned AmpC inh detg 0%, SARS PLpro yeast -1%, Sm TGR block -18%, Pf growth 96h 5.2µM*, AmpC inh no detg 30% and Pf growth 48h 18%.
Screening CNC(=O)c1ccc(NC(=O)C2CCN(c3ncnc4sc(C)c(C)c34)CC2)cc1 returned AmpC inh detg 3%, SARS PLpro yeast 0%, Sm TGR block -27%, Pf growth 96h inconclusive, AmpC inh no detg -15% and Pf growth 48h inconclusive.
COc1ccc2oc(=O)cc(CN3CCN(c4ccccc4F)CC3)c2c1 was read as AmpC inh detg 21% and Sm TGR block 1%.
`COCCCNC(=O)c1c(NC(=O)c2cc(=O)c3ccccc3o2)sc2c1CCCC2` gave AmpC inh detg 7% and Sm TGR block -1%.
`COc1ccc(/C=C/c2nc(-c3ccccc3)cc(=O)[nH]2)cc1` gave AmpC inh detg 1%, SARS PLpro yeast 0%, Sm TGR block -21%, Pf growth 96h 3%, AmpC inh no detg -25% and Pf growth 48h inconclusive.
`Cc1cccc(Oc2nc(-c3ccccn3)nc3ccccc23)c1` gave AmpC inh detg 2%, SARS PLpro yeast -3%, Sm TGR block 2%, Pf growth 96h 2.6µM*, AmpC inh no detg 83% and Pf growth 48h 1.9µM*.
CCN(C[C@H]1N[C@@](Cc2ccccc2)(C(=O)OC)[C@H]2C(=O)N(Cc3ccccc3)C(=O)[C@@H]12)C(=O)Nc1ccc(Cl)cc1 was read as SARS PLpro yeast -17% and AmpC inh no detg -29%.
`Cc1nc2c(C(=O)NCCc3ccccc3)cnn2c(C)c1Cc1c(F)cccc1Cl` gave AmpC inh detg 1% and Sm TGR block 6%.
Screening CCOc1ncccc1C(=O)OCC(=O)Nc1cc(C(C)(C)C)ccc1OC returned SARS PLpro yeast 1% and AmpC inh no detg -3%.
For CCOC(=O)N1CCN(S(=O)(=O)c2ccc(F)c(C(=O)Nc3cc(C)cc(C)c3)c2)CC1 the results were AmpC inh detg -7%, SARS PLpro yeast 5%, Sm TGR block -2%, Pf growth 96h inconclusive, AmpC inh no detg 93% and Pf growth 48h 8.3µM*.
`COc1ccc([C@@H](C)NC(=O)CCc2nnc(-c3cc(C)on3)o2)cc1` gave AmpC inh detg -1%, SARS PLpro yeast 1%, Sm TGR block -1%, Pf growth 96h 2.9µM*, AmpC inh no detg -12% and Pf growth 48h 19%.
CC(=O)NCC(=O)N(c1c(C)n(C)n(-c2ccccc2)c1=O)C1(C(=O)NC2CCCC2)CCCCC1 was read as AmpC inh detg -6%, SARS PLpro yeast 1%, Sm TGR block 2%, Pf growth 96h inconclusive, AmpC inh no detg 3% and Pf growth 48h -4%.
O=[N+]([O-])c1ccc(S(=O)(=O)N2CCN(c3ccnc4cc(Cl)ccc34)CC2)cc1 was read as AmpC inh detg -13%, SARS PLpro yeast 3%, Sm TGR block 4%, Pf growth 96h 2.6µM*, AmpC inh no detg -13% and Pf growth 48h 5.2µM*.
Screening COc1ccc(C(=O)N2CCC3(CC2)OCCO3)cc1 returned AmpC inh detg -1%, SARS PLpro yeast 1%, Sm TGR block -21%, Pf growth 96h inconclusive, AmpC inh no detg -9% and Pf growth 48h 9%.
For NC(=O)CSc1nnc(-c2ccccc2)c(-c2ccccc2)n1 the results were AmpC inh detg -10%, SARS PLpro yeast 0%, Sm TGR block 4%, Pf growth 96h inconclusive, AmpC inh no detg -12% and Pf growth 48h -3%.
`O=S(=O)(Nc1ccccc1N1CCOCC1)c1c(F)cc(F)cc1Br` gave SARS PLpro yeast -1% and AmpC inh no detg -16%.
COC(=O)CNc1c(-c2ccccn2)nc2ccc(Br)cn12 was read as AmpC inh detg inconclusive, SARS PLpro yeast -2%, Sm TGR block 40µM*, Pf growth 96h -22%, AmpC inh no detg 2% and Pf growth 48h 116%.
For COc1ccc(OC)c(NC(=S)N2CCC(C(O)(c3ccccc3)c3ccccc3)CC2)c1 the results were AmpC inh detg -1%, SARS PLpro yeast -14%, Sm TGR block -2%, Pf growth 96h inconclusive, AmpC inh no detg 2% and Pf growth 48h 9.3µM*.
`CC(C)(C)c1cc(CNC2CS(=O)(=O)C[C@@H]2O)cc(C(C)(C)C)c1O` (some centres undefined) gave AmpC inh detg -5%, SARS PLpro yeast -16%, Sm TGR block 1.6µM*, Pf growth 96h 4%, AmpC inh no detg 12% and Pf growth 48h 46%.
O=C(C[n+]1cc(-c2ccccc2)n2c1CCC2)Nc1nc(-c2ccccc2)cs1 was read as AmpC inh detg -12%, SARS PLpro yeast 18%, Sm TGR block -7%, Pf growth 96h inconclusive, AmpC inh no detg 119% and Pf growth 48h inconclusive.
Screening CCOc1ccc(NC(=O)Cn2c(=O)n(-c3ccc(C)cc3)c(=O)c3cc(OC)c(OC)cc32)cc1 returned AmpC inh detg 17% and Sm TGR block 4%.
O=C(/C=C\c1ccc(-c2ccccc2)o1)c1ccccc1 was read as AmpC inh detg inconclusive, SARS PLpro yeast 8%, Sm TGR block 11µM*, Pf growth 96h -8%, AmpC inh no detg -27% and Pf growth 48h 115%.
For Cc1cc(O)c2c(c1)C(=O)C13C(=C2O)C(=O)[C@H]2[C@@H](O)[C@@H]1[C@H]1[C@H](O)[C@@H]3C(=O)C3=C(O)c4c(O)cc(C)cc4C(=O)C312 (some centres undefined) the results were AmpC inh detg 3%, SARS PLpro yeast 2%, Sm TGR block inconclusive, Pf growth 96h 3.3µM*, AmpC inh no detg -26% and Pf growth 48h 4.1µM*.
CC(=O)NCCN=Cc1sc2ccccc2c1O was read as AmpC inh detg -9%, SARS PLpro yeast -5%, Sm TGR block -18%, Pf growth 96h 3.7µM*, AmpC inh no detg -3% and Pf growth 48h 31%.

Screens (PubChem)
